Assay results reported in PubChem BioAssay AID651597 (National Center for Advancing Translational Sciences (NCATS), 2012).
Several values for one entry are separate records, joined by “and”; a condition that tells them apart may be missing. Identical values can stand only once. About 390 (35%) of roughly 1,100 compounds were called active. About 30% were inconclusive and are not listed. The list shows a part of the results. A number with no mark means an inactive call. Calls follow the shape of the dose curve; as a rule, active = well fitted inhibition curve with a large enough effect; inconclusive = small, poorly fitted or top-dose-only effect; inactive = flat fitted curve, though single readings scatter.

The compounds below were run against Luciferin 4-monooxygenase (Photinus pyralis) (UniProt P08659) (assay: qHTS of Nrf2 Activators: Hit Validation in Secondary FLuc Assay). Details: firefly luciferase inhibition counter-screen, luminescence; series mostly up to 57.5 µM; activity, negative = inhibition: at the top concentration.
Source text: Many diseases have some form of oxidative stress injury and ties to inflammation, causing a host of problems for the patient. The antioxidant response element (ARE) plays an important role in alleviating the harmful effects of oxidative stress. The antioxidant response element (ARE) is a transcriptional regulatory element involved in the activation of genes coding for a number of antioxidant proteins and detoxifying enzymes. These enzymes work in concert to protect tissues from oxidative insults and chemical toxicities in human hepatocytes and immune cells. The protective effects of ARE activation are primarily triggered through Nrf2 (NF-E2-related factor) binding to and activating AREs. It is known that Nrf2 controls the production of over 250 antioxidant and detoxification proteins (Hu et al., 2006), thereby protecting tissues by increasing cellular antioxidant content and suppressing inflammatory signaling pathways. The transcription factor Nrf2 is a central link between oxidative chemicals, such as phenolic antioxidants and electrophilic compounds, and the activation of ARE. Nrf2 levels are constitutively low as a consequence of its interaction with Keap1, which targets its degradation (Zipper and Mulcahy, 2002). Electrophiles react with key cysteine residues in Keap1, releasing Nrf2 and allowing its translocation to the nucleus. Once within the nucleus, Nrf2 complexes with coactivators such as p300, and binds to the AREs to induce gene transcription of cytoprotective enzymes, resulting in the prevention of toxicity. Activation of Nrf2 protects tissues by increasing cellular antioxidant content and suppressing inflammatory signaling pathways. Identifying novel and potent Nrf2 activators by using the AREc32 cell line to detect ARE activation by small molecules will lead to the identification and development of probes to study protective pathways in multiple tissues. These specific probes are essential to study the ARE pathway, and eventually to determine whether this pathway does activate genes that could protect against a host of diseases, including cardiovascular diseases, obesity, diabetes, Alzheimer's, and Parkinson's disease.
This project's aim is to identify novel and potent Nrf2 activators by using the AREc32 cell line to detect ARE activation by small molecules, which will lead to the identification and development of probes to study the ARE pathway. In this counter assay, we aim to identify false positive as identified from this primary assay using an FLuc assay with an inhibiting read-out.
NIH Chemical Genomics Center [NCGC]
NIH Molecular Libraries Probe Centers Network [MLPCN]
Assay Submitter (PI): Curtis Klaassen, University of Kansas Medical Center
Assess whether an activator in the primary assay potentially causes such activation by inhibitor-induced stabilization of the firefly luciferase reporter enzyme by determining whether it inhibits firefly luciferase in the presence of Km concentrations of its substrates (ATP and D-luciferin).
% is scaled to controls: 0 for no effect and ±100 for the full control effect; potency is read from the fitted curve at half-maximal effect.
Also: nearly all actives have a fitted effect of over 65% in size.

Compound	Potency	activity, negative = inhibition
Cc1ccc2nsnc2c1NC(=S)NC(=O)c1ccco1	–	-3.95%
Cc1csc(NC(=S)NC(=O)c2ccccc2)n1	2.13 µM (active)	–
Cc1sc2c(c1C)C(=O)NC(c1ccccc1F)N2 (centres undefined)	2.39 µM (active)	–
Cc1ccc(-n2nc3c([n+]2[O-])CCc2c-3no[n+]2[O-])cc1	–	-5.82%
COC(=O)c1cc2c(s1)-c1cc(F)ccc1OC2	–	-13.2%
CC1Sc2n(c3ccccc3[n+]2C)N=C1c1ccccc1 (centres undefined)	–	-0.681%
CCN(CC)CCNC(=O)C(Cl)=C1C(Cl)=C(Cl)C(Cl)=C1Cl	–	-0.406%
O=C1C2C3C=CC(C4CC34)C2C(=O)N1/N=C/c1ccc([N+](=O)[O-])o1 (centres undefined)	–	-29.9%
O=C(Nc1ccc(N2CCN(C(=O)c3ccc(Cl)cc3)CC2)cc1)c1ccc([N+](=O)[O-])o1	–	-19.8%
O=[N+]([O-])c1ccc(/C=N/N=C/c2ccc([N+](=O)[O-])o2)o1	–	3.61%
O=C(CSc1ccc(-c2ccco2)nn1)N1CCCCCC1	16.9 µM (active)	–
Cc1ccc(S(=O)(=O)c2nc(S(C)(=O)=O)sc2N2CCOCC2)cc1	–	7.7%
CN1CCN(C(=O)CCN2C(=O)/C(=C/c3cccc(Br)c3)SC2=S)CC1	–	-25.4%
Cc1csc(-c2ccc3cc(Cl)cc(Cl)c3n2)n1	2.69 µM (active)	–
O=C(/C=C\c1ccc2c(c1)OCO2)CC1(O)C(=O)Nc2ccccc21 (centres undefined)	9.53 µM (active)	–
COc1cc(OC)c(NC(=O)c2ccco2)cc1Cl	–	-28.1%
Cc1csc2c(=O)sc(NC(=O)c3ccc(F)cc3Cl)nc12	–	0.172%
O=C(/C=C/c1ccc(-c2ccccc2[N+](=O)[O-])o1)c1ccccc1	5.36 µM (active)	–
FC(F)(F)c1cc(-c2cccs2)nc(NCc2ccco2)n1	–	-2%
CC(OC(=O)/C=C/c1ccc2ccccc2n1)C(=O)Nc1ccc(S(N)(=O)=O)cc1 (centres undefined)	–	-27.1%
NC(=O)c1nc(Nc2ccccc2)sc1NC(=O)c1ccccc1Br	–	-28.1%
CC(=O)Cn1nnc2sc(-c3ccccc3)cc2c1=O	6.01 µM (active) and 5.36 µM (active)	–
Clc1cccc(Cc2c(-c3ccco3)nc3c4ccccc4ccn23)c1	1.9 µM (active)	–
Cc1nc(C)c(C(=O)N/N=C/c2ccco2)s1	–	-9.17%
Cc1ncc(N=Nc2ccccc2)c(-c2ccccc2)n1	–	-19.4%
Cc1nn(C)c(C)c1/C=C(/C(=O)C(C)(C)C)n1cncn1	–	-4.22%
COCCn1c(C(F)(F)F)ccc(NC(=O)c2ccccc2)c1=O	4.78 µM (active)	–

Compound	Potency	activity, negative = inhibition
CC(=O)N1CCc2c(sc(NC(=O)CCS(=O)(=O)c3ccccc3)c2C#N)C1	–	2.37%
Cc1ccc(C(=O)Nc2nc(-c3ccco3)c(-c3ccco3)s2)o1	7.57 µM (active)	–
N#C/C(=C(/O)c1ccco1)c1nc2ccccc2s1	2.39 µM (active) and 2.69 µM (active)	–
O=C(Nc1nc2c(Cl)cccc2s1)c1ccc([N+](=O)[O-])o1	10.7 µM (active)	–
O=[N+]([O-])c1ccccc1N/N=C/c1c[nH]c2ccccc12	0.601 µM (active)	–
CCCN(C(=O)c1ccco1)c1nnc(-c2ccccc2C)s1	6.75 µM (active)	–
COC(=O)c1sccc1NC(=O)c1cccc(Cl)c1	–	-4.91%
COc1cc(C=C(c2nc3ccccc3s2)c2nc3ccccc3s2)ccc1O	12 µM (active)	–
COCCNC(=O)c1ccc(-n2c(-c3ccccc3)cc3c2CCC(C)C3)cc1 (centres undefined)	–	-5.53%
Clc1ccc(Br)cc1-c1nc(-c2ccncc2)no1	8.49 µM (active)	–
Clc1cccc(Cc2c(-c3ccccc3)nc3c4ccccc4ccn23)c1	6.01 µM (active)	–
Brc1ccc(C2=CC(c3ccco3)n3nnnc3N2)cc1 (centres undefined)	–	-8.07%
COc1ccccc1NC(=O)C(=O)Nc1ccccn1	1.69 µM (active)	–
O=C(N/N=C\C=C\c1ccco1)c1cc(-c2ccc3ccccc3c2)n[nH]1	5.36 µM (active)	–
COc1ccccc1C=Cc1ccnc2ccccc12	5.36 µM (active)	–
Cn1c(=O)n(C)c2cc(NC(=O)c3cccc([N+](=O)[O-])c3)c(Br)cc21	–	3.58%
Cc1ccsc1-c1ccnc(-n2cccc2)n1	15.1 µM (active)	–
Cc1ccc(S(=O)(=O)C=CS(=O)(=O)c2ccc(C)cc2)cc1	0.379 µM (active)	–
O=[N+]([O-])c1ccccc1/C=C/C=N/n1c(-c2ccco2)n[nH]c1=S	7.57 µM (active)	–
COC(=O)c1ccc2nc(-c3cccc(Br)c3)c(CC3CCCCC3)n2c1	–	-30%
O=c1oc2ccc(Cl)cc2nc1/C=C(\O)c1ccco1	–	-26.9%
COc1ccc2oc3cc(Cl)ccc3c(=O)c2c1	1.69 µM (active)	–
CCOc1ncccc1C(=O)NNC(=O)c1ccc(NS(=O)(=O)c2cccs2)cc1	–	-0.928%
N#Cc1c(-c2ccccc2)cc(-c2ccccc2)[nH]c1=O	–	1.09%
COc1ccc(Sc2cnn(-c3ccccc3)c(=O)c2Cl)cc1	–	-21%
COc1nc(-c2ccccc2)cc(-c2ccccc2)n1	–	-16.4%
O=C(NC(=S)Nc1ccccc1O)c1ccccc1Cl	8.49 µM (active)	–
